Shown are actives, neighbours in structure and some others; about 11% of the full set was active somewhere.
USP30 inh = human USP30 deubiquitinase inhibition; Q70CQ3; purified USP30, Ub-rhodamine cleavage fluorescence; AID 1645860; inhibition, % at 25 µM; 5.3% of 47,000 active
Target sequence (Q70CQ3 whole entry, looked up): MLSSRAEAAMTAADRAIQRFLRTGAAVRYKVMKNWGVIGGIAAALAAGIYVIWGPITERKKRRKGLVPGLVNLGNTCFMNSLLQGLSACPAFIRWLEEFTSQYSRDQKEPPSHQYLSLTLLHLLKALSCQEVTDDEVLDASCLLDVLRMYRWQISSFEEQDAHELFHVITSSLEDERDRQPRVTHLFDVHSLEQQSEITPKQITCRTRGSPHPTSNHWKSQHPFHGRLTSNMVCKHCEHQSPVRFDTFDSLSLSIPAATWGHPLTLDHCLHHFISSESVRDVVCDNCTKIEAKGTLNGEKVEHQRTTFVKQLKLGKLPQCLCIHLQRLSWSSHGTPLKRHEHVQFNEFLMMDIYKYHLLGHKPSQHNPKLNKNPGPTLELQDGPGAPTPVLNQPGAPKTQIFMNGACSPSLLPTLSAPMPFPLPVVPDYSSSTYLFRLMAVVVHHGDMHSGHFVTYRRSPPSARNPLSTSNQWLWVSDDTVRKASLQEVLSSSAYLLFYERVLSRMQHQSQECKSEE
USP28 block = blocks human USP28 ubiquitin-rhodamine cleavage | purified USP28, Ub-rhodamine cleavage fluorescence, 30 min | 3% of 47,000 active | Q96RU2 | inhibition, % at 25 µM
USP17 block = human USP17-like deubiquitinase inhibition; A8MUK1; purified USP17, Ub-rhodamine cleavage fluorescence, 3 h; inhibition, % at 50 µM; 6.5% of 47,000 active; AID 1645855
* = called active by the depositor; i = inactive; . = no result given. No stated cut-off is given here; in the data, active means inhibition above about 30%; inactive means the rest.

SMILES	USP30 inh	USP28 block	USP17 block
CSc1cccc(NC(=O)CCc2nc3cccnc3n2Cc2ccccc2)c1	-44	-15	48*
c1ccc(CCNc2nc(-c3ccccc3)c(-c3ccccc3)s2)cc1	12	0	3
Cc1nn(C)cc1C(C)NC(=O)c1cc2c(s1)CN(C1CC1)C2 (configuration not stated)	-60	-10	3
Cc1ccccc1-n1nc2c(c1NC(=O)c1cccs1)CS(=O)(=O)C2	-18	-19	-12
COCCCNC(=O)C1c2ccccc2C(=O)N(Cc2ccccc2)C12CCCC2 (configuration not stated)	-15	-12	.
O=C(Nc1ccc(SCc2nnc(-c3ccccc3)o2)cc1)C1CC1	0	61*	-29
CCc1nc(-c2ccc(C(=O)Nc3ccc(C(C)=O)cc3)cc2)no1	21	9	17
Cc1cccc(C)c1NC(=O)CCc1ccc(-c2ccccc2)o1	-21	8	12
CN(C)S(=O)(=O)N1CCCC(Cc2cnc(-c3ncc[nH]3)cn2)C1 (configuration not stated)	-2	0	-23
CCc1cc(C2CCCN2S(=O)(=O)c2ccc3c(c2)OCCN3C(C)=O)on1 (configuration not stated)	-45	39*	8
Cc1ccccc1-n1ncc2c(=O)n(CC(=O)Nc3ccc4c(c3)OCCO4)cnc21	10	16	30*
Cc1cc(C)n(-c2ccc(C(=O)Nc3cccc4cccnc34)nn2)n1	-11	1	-24
O=C(CCCCn1c(=O)c2ccccc2n(CC(=O)Nc2ccc(Br)cc2F)c1=O)NCc1ccco1	i	-250	-134
COc1ccc(NS(=O)(=O)c2cc(NC(=O)CCc3nc4ccccc4s3)ccc2C)cc1	35*	-2	60*
CC(NC(=O)c1ccncc1)c1nc2ccccc2[nH]1 (configuration not stated)	-22	-8	-4
CCCN1CCC2(CC1)Cc1ccccc1CN(C(=O)CC)C2	-43	-14	-14
COc1cc(O)c2c(c1)C1=CC(=O)C(O)=C[C@]1(C)OC2=O	48*	36*	46*
COc1cccc(CC(=O)N2CC[C@@H]3CN(C)S(=O)(=O)[C@@H]3CC2)c1	5	-4	6
O=C(Cn1ncc2cc([N+](=O)[O-])ccc21)N1CCc2ccccc21	-191	-42	-4
O=C1CCc2cc(S(=O)(=O)NCCC(=O)N3CCC(N4CCCCC4)CC3)ccc2N1	0	0	-41
COc1ccc(Oc2nc(F)c(Cl)c3c2N(CC2CCCO2)CCS3(=O)=O)cc1 (configuration not stated)	-51	17	33*
COc1ccc(C2CC(=O)Nc3n[nH]c(-c4ccccc4)c32)cc1OC (configuration not stated)	70*	20	15
COc1cc2[nH]c(=O)n(CCC(=O)N3CCN(c4ccccc4OC)CC3)c(=O)c2cc1OC	9	2	9
CCc1cccc(C)c1NC(=O)Cn1c(C(=O)OC)cc2sccc21	-18	-7	-12
CSc1cccc(NC(=O)C2CCCN(c3nnc(N4CCCC4=O)s3)C2)c1 (configuration not stated)	-38	-1	-15
SMILES	USP30 inh	USP28 block	USP17 block
O=C(NCC1(O)CCOc2ccccc21)c1ccc2c(c1)OCO2 (configuration not stated)	-1	0	-5
O=C(C1CCN(S(=O)(=O)c2ccc(Cl)cc2)CC1)N1CCOCC1	-4	-3	-11
COc1ccccc1-c1nc(SCc2ccccn2)n[nH]1	-7	3	-9
CC1=NOC(CNS(=O)(=O)c2ccc(C)cc2)C1 (configuration not stated)	0	-11	2
COc1cccc(NC(=O)c2cnc3c(c2)c(=O)n(C)c(=O)n3-c2ccccc2)c1	24	0	6
COc1cccc(CCN2C[C@H]3CCN(C(=O)c4ccn[nH]4)CC[C@H]3S2(=O)=O)c1	-1	0	-2
CC1CCCN(C(=O)c2cn(-c3ccc(S(=O)(=O)N4CCCC(C)C4)cn3)cn2)C1 (configuration not stated)	38*	10	6
O=C(COc1ccccc1-c1nnc(-c2ccccc2)o1)NCc1ccco1	-45	-17	20
CC(C)Cc1nc2sc3c(NC4CCCCC4)ncnc3c2c2c1CCC2	-8	-8	-8
Cc1ccc2c(NCc3ccc4c(c3)OCO4)c(-c3nc(C)no3)cnc2n1	-78	43*	36*
COc1ccc(CNC(=O)c2cc3c(=O)n(C)ccc3n2C)cc1	5	11	0
Cc1ccc(S(=O)(=O)N(C)c2c(C)ccc(S(=O)(=O)N3CCCCC3)c2C)cc1	30*	16	6
O=[N+]([O-])c1cccc(CSc2nnc(/C=C/c3ccccc3)o2)c1	26	58*	18
O=C(COc1cccc2ccc(N3CCC(Cc4ccccc4)CC3)nc12)Nc1cccc(Cl)c1	2	5	39*
O=C(Nc1ccc(S(=O)(=O)Nc2cc(Cl)cc(Cl)c2)cc1)c1c(F)cccc1Cl	25	16	43*
CCc1nnc(NC(=O)C(NS(=O)(=O)c2ccc3c(c2)OCCO3)C(C)C)s1 (configuration not stated)	6	26	6
C[C@@H](C(=O)NCc1ccc2c(c1)OCO2)N1C(=O)N2CCc3c([nH]c4ccccc34)[C@@]2(C)C1=O	33*	15	30
O=C(CCc1ccc2c(c1)CCO2)Nc1cccnc1	-1	3	-6
O=c1c2[nH]c3ccc(F)cc3c2ncn1Cc1cccnc1	.	.	41*
COC(=O)c1ccc(C(=O)Nc2ccc3c(c2)NC(=O)C(C)O3)cc1 (configuration not stated)	.	.	8
O=C(Cn1nc(-c2ccc3c(c2)OCCO3)ccc1=O)Nc1ccc(Oc2ccccc2)cc1	20	12	31*
Cc1ccc(CCNC(=O)c2cc(Nc3ccccc3C)nc3ccccc23)cc1	-10	3	-5
CNc1nc(C2CCN(C)CC2)nc2c1CCN(C(=O)c1c(C)cc(C)n(C)c1=O)C2	4	0	6
CCc1nc(SCC(=O)Nc2ccc(C)cc2C)c2oc3ccccc3c2n1	12	-1	15
N#Cc1c(-c2ccccc2)ccn(Cc2cccc(C(F)(F)F)c2)c1=O	44*	17	53*
SMILES	USP30 inh	USP28 block	USP17 block
CCCC(=O)Nc1ccc(C)n(CC(=O)N2CCCC2)c1=O	10	-2	-1
COc1ccc2ncc(S(=O)(=O)c3ccc(C)cc3)c(Nc3ccc(C)cc3)c2c1	12	2	9
COc1ccc(C(=O)N2CCN(CCNC(=O)C(=O)Nc3ccc(C)c(Cl)c3)CC2)cc1	8	0	8
O=C(NC(Cc1ccccc1)c1nc2ccccc2[nH]1)c1ccccc1-c1ccccc1 (configuration not stated)	-51	-10	40*
O=C(CCc1nc2ccccc2[nH]1)N1CCCC(c2ccnc(=O)[nH]2)C1 (configuration not stated)	-18	-3	-14
COc1ccc(OC)c(-c2cn3ccn(-c4ccc5c(c4)CCC5)c(=O)c3n2)c1	51*	21	.

Bioassay records as filed in PubChem.
